Tested on: Vero E6 infected with SARS-CoV-2
Assay: inhibition of SARS-CoV-2 cytopathic effect; higher = more antiviral protection, active = above 15
Conditions: 48 h

Measured: inhibition of SARS-CoV-2 cytopathic effect

COc1ccc(Cc2nccc3cc(OC)c(OC)cc23)cc1OC [papaverine]
inactive: 1 nM -0.41% | 8.33 nM 0.26% | 100 nM -3.04% | 833.33 nM -2.94% | 10000 nM -1.53%

CO[C@]12C[C@@H](COC(=O)c3cncc(Br)c3)CN(C)[C@@H]1Cc1cn(C)c3cccc2c13 [nicergoline]
inactive: 1 nM 0.73% | 8.33 nM -1.36% | 100 nM -1.54% | 833.33 nM 0.48% | 10000 nM -0.35%

COC(=O)Nc1nc2cc([S+]([O-])c3ccccc3)ccc2[nH]1 (stereo not given) [oxfendazole]
inactive: 1 nM 3.62% | 8.33 nM 1.23% | 100 nM 6.94% | 833.33 nM 0.7% | 10000 nM -1.5%

CCCCCCCCc1ccc(-c2ccc(C(=O)O)cc2)cc1
inactive: 1 nM -0.05% | 8.33 nM 1.54% | 100 nM 1.52% | 833.33 nM 3.77% | 10000 nM 1.83%

COC(=O)[C@@H](N)CS [mecysteine]
inactive: 1 nM 2.04% | 8.33 nM -0.66% | 100 nM -0.44% | 833.33 nM 2.25% | 10000 nM 2.07%

O=C(NC[C@H]1CN(c2ccc(N3CCOCC3=O)cc2)C(=O)O1)c1ccc(Cl)s1 [Rivaroxaban (Xarelto)]
inactive: 1 nM 1.99% | 8.33 nM 1.35% | 100 nM 3.46% | 833.33 nM 1.51% | 10000 nM 3.09%

O=C(Nc1c(-c2cccs2)nc2ccccn12)c1ccc(Cl)cc1
inactive: 1 nM 1.67% | 8.33 nM -0.43% | 100 nM -1.06% | 833.33 nM 1.78% | 10000 nM 9.03%

Source: the supplement of paper PMC13380429
